Experimental data published in PubChem BioAssay AID1159580 (chemical genetic matrix, 2015).
“And” between values parts separate entries of the source, which are not always exact repeats. Equal values may be shown once. Screen size: about 5,500 compounds; about 2,000 (36%) were called active. Not shown: some 18% with an inconclusive outcome. No stated cut-off is given here; in the data, active means normalized growth mostly below about 0.91 (no sharp cut-off); inconclusive means no clear call, values can overlap the other calls; inactive means mostly above about 0.92. Some of the results follow.

Test: chemical genetic growth profiling, strain panel (AID 1159580);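 further: tested at 20 µM; growth read once vehicle control cultures reached saturation at 30 °C; 1 = growth at the plate median or of vehicle wells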
Settings: S. cerevisiae deletion strains, growth OD

Measured: normalized growth

NC(=O)c1ccc[n+]([C@@H]2O[C@H](COP(=O)([O-])OP(=O)(O)OC[C@H]3O[C@@H](n4cnc5c(N)ncnc54)[C@H](O)[C@@H]3O)[C@@H](O)[C@H]2O)c1
inactive: locus YAL013W, strain DEP1, stronger effect = lower value 0.974 | locus YAL021C, strain ccr4, stronger effect = lower value 1.05 | locus YAL026C, strain drs2, stronger effect = lower value 1.04 | locus YAL030W, strain snc1, stronger effect = lower value 1.02 | locus YBL061C, strain skt5, stronger effect = lower value 1.03 | locus YBR009C, strain hhf1, stronger effect = lower value 1.05 | locus YBR021W, strain FUR4, stronger effect = lower value 0.996 | locus YBR023C, strain chs3, stronger effect = lower value 1.03 | locus YBR171W, strain sec66, stronger effect = lower value 1.06 | locus YBR229C, strain ROT2, stronger effect = lower value 0.949 | locus YBR231C, strain swc5, stronger effect = lower value 1.03 | locus YBR279W, strain paf1, stronger effect = lower value 1.02 | locus YCL011C, strain gbp2, stronger effect = lower value 1.04 | locus YCL016C, strain dcc1, stronger effect = lower value 1.04 | locus YCL029C, strain bik1, stronger effect = lower value 0.99 | locus YCL061C, strain MRC1, stronger effect = lower value 1.03 | locus YCL069W, strain vba3, stronger effect = lower value 1.03 | locus YCR088W, strain abp1, stronger effect = lower value 1.03 | locus YDL005C, strain med2, stronger effect = lower value 1.02 | locus YDL035C, strain GPR1, stronger effect = lower value 0.986 | locus YDL040C, strain nat1, stronger effect = lower value 1.03 | locus YDL074C, strain BRE1, stronger effect = lower value 1.03 | locus YDL101C, strain DUN1, stronger effect = lower value 0.987 | locus YDL134C, strain PPH21, stronger effect = lower value 0.978 | locus YDL185W, strain tfp1, stronger effect = lower value 0.994 | locus YDL192W, strain arf1, stronger effect = lower value 0.99 | locus YDR001C, strain nth1, stronger effect = lower value 1.02 | locus YDR069C, strain doa4, stronger effect = lower value 1.02 | locus YDR101C, strain arx1, stronger effect = lower value 1.01 | locus YDR137W, strain rgp1, stronger effect = lower value 1.07 | locus YDR150W, strain NUM1, stronger effect = lower value 0.965 | locus YDR159W, strain sac3, stronger effect = lower value 0.949 | locus YDR162C, strain NBP2, stronger effect = lower value 0.973 | locus YDR195W, strain ref2 1.08 | locus YDR297W, strain sur2, stronger effect = lower value 1.04 | locus YDR318W, strain mcm21, stronger effect = lower value 1.02 | locus YDR334W, strain swr1, stronger effect = lower value 1.02 | locus YDR335W, strain msn5, stronger effect = lower value 1.05 | locus YDR388W, stronger effect = lower value 0.99 | locus YDR392W, strain spt3, stronger effect = lower value 1.08 | locus YDR502C, strain sam2, stronger effect = lower value 0.992 | locus YEL003W, strain gim4, stronger effect = lower value 1.02 | locus YEL037C, strain rad23, stronger effect = lower value 1.03 | locus YEL061C, strain CIN8 (second series), stronger effect = lower value 1.02 | locus YEL061C, strain CIN8, stronger effect = lower value 0.981 | locus YER015W, strain faa2, stronger effect = lower value 1.04 | locus YER016W, strain bim1, stronger effect = lower value 1.04 | locus YER110C, stronger effect = lower value 0.973 | locus YER111C, strain swi4, stronger effect = lower value 1.03 | locus YER155C, strain BEM2 (second series), stronger effect = lower value 1.06 | locus YER155C, strain BEM2, stronger effect = lower value 0.99 | locus YER167W, strain BCK2, stronger effect = lower value 0.987 | locus YFR010W, strain ubp6, stronger effect = lower value 1.05 | locus YGL078C, strain dbp3, stronger effect = lower value 0.998 | locus YGL086W, strain mad1, stronger effect = lower value 0.992 | locus YGL167C, strain pmr1, stronger effect = lower value 1.04 | locus YGL173C, strain kem1, stronger effect = lower value 1.04 | locus YGL227W, strain vid30, stronger effect = lower value 1.03 | locus YGL240W, strain doc1, stronger effect = lower value 1.02 | locus YGL248W, strain PDE1, stronger effect = lower value 0.977 | locus YGL253W, strain hxk2, stronger effect = lower value 1.04 | locus YGR078C, strain PAC10, stronger effect = lower value 1.02 | locus YGR135W, strain pre9, stronger effect = lower value 1 | locus YGR229C, strain SMI1, stronger effect = lower value 1.02 | locus YGR252W, strain gcn5, stronger effect = lower value 0.913 | locus YHR013C, strain ard1, stronger effect = lower value 1.08 | locus YHR027C, strain rpn1, stronger effect = lower value 1.03 | locus YHR030C, strain SLT2, stronger effect = lower value 0.981 and 0.987 | locus YHR079C, strain IRE1 (second series), stronger effect = lower value 1 | locus YHR079C, strain IRE1, stronger effect = lower value 0.962 | locus YHR094C, strain hxt1, stronger effect = lower value 0.993 | locus YHR129C, strain ARP1, stronger effect = lower value 0.996 | locus YHR142W, strain chs7, stronger effect = lower value 1.09 | locus YHR200W, strain rpn10, stronger effect = lower value 0.994 | locus YIL066C, strain RNR3, stronger effect = lower value 0.982 | locus YIL073C, strain SPO22, stronger effect = lower value 0.985 | locus YIL125W, strain kgd1, stronger effect = lower value 0.986 | locus YIR030C, strain dcg1, stronger effect = lower value 0.988 | locus YJL092W, strain hpr5, stronger effect = lower value 1.02 | locus YJL095W, strain BCK1 (second series), stronger effect = lower value 1.02 | locus YJL095W, strain BCK1, stronger effect = lower value 1.03 and 0.983 | locus YJL115W, strain asf1, stronger effect = lower value 1.03 | locus YJL129C, strain trk1, stronger effect = lower value 1.06 | locus YJL134W, strain LCB3, stronger effect = lower value 0.977 | locus YJL154C, strain vps35, stronger effect = lower value 1.02 | locus YJL164C, strain tpk1, stronger effect = lower value 1.05 | locus YJL166W, strain qcr8, stronger effect = lower value 1.03 | locus YJL168C, strain set2, stronger effect = lower value 0.995 | locus YJL187C, strain SWE1 (second series), stronger effect = lower value 0.987 | locus YJR043C, strain POL32, stronger effect = lower value 1.02 | locus YJR066W, strain TOR1, stronger effect = lower value 0.943
